Test systems include SK-MEL-2 melanoma; EKVX NSCLC; SN12C renal; UO-31 renal; TK-10 renal; ACHN renal; CAKI-1 renal; A498 renal; CCRF-CEM leukemia; MOLT-4 leukemia; RPMI-8226 leukemia; OVCAR-8 ovarian; OVCAR-5 ovarian; OVCAR-4 ovarian; IGROV1 ovarian; OVCAR-3 ovarian; HS 578T breast; NCI/ADR-RES ovarian; SK-OV-3 ovarian.
Assay in all cases: NCI-60 one-dose screen, 48 h (100 = growth as untreated, 0 = no growth, -100 = all killed)
Common to all, as to details: 10 µM unless noted

This is part of a sample that, as a whole, favours compounds with a hit. Of some 83,000 tested, about 20% had one in any assay.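 Single-concentration screen, 48 h exposure, 96-well plates. Endpoint: percent growth. Below 10 = active.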 Values without a mark were called inactive. The source made the active and inactive calls.

With `O=C1c2cccc(NCCN=Cc3cc([N+](=O)[O-])ccc3O)c2C(=O)c2c(NCCN=Cc3cc([N+](=O)[O-])ccc3O)cccc21`, the growth in the assay on SK-MEL-2 melanoma was 96%; with EKVX NSCLC, 87.5%; in the assay with SN12C renal, 40.5%; with UO-31 renal it was 76.5%; in the assay on TK-10 renal, 114%; in the assay with ACHN renal, 70.7%. The growth is 56.7% in the assay with CAKI-1 renal; 80.9% with A498 renal; 32.5% with CCRF-CEM leukemia; 4.21% (active) with MOLT-4 leukemia; 7.36% (active) with RPMI-8226 leukemia; 78.5% with OVCAR-8 ovarian. The growth is 86.3% in the assay with OVCAR-5 ovarian; 69.3% in the assay with OVCAR-4 ovarian; 73.5% in the assay on IGROV1 ovarian; 85.1% in the assay with OVCAR-3 ovarian; 53.9% in the assay with HS 578T breast; 99.9% in the assay on NCI/ADR-RES ovarian.
With `COc1ccc(OC)c(-c2c(C#N)c(-c3ccc(Cl)cc3)nc3c2c(-c2ccccc2)nn3-c2ccccc2)c1`, the growth was 102% with SK-MEL-2 melanoma; 102% in the assay with EKVX NSCLC; 95% in the assay on SN12C renal; 81.4% in the assay with UO-31 renal; 103% with TK-10 renal; 102% with ACHN renal. Besides, the growth is 67.9% in the assay on CAKI-1 renal; 113% with A498 renal; 98.8% with CCRF-CEM leukemia; 86.1% in the assay with MOLT-4 leukemia; 95.8% in the assay on RPMI-8226 leukemia; 101% in the assay with OVCAR-8 ovarian. Further, the growth in the assay with OVCAR-4 ovarian was 102%; with SK-OV-3 ovarian, 100%; in the assay with IGROV1 ovarian, 108%; with OVCAR-3 ovarian it was 107%; in the assay with HS 578T breast, 100%; with NCI/ADR-RES ovarian, 99.6%.
`O=C(NC(Cc1nnc2n(Cc3ccccc3)c(=O)c3c4c(sc3n12)CCCC4)c1ccc(Cl)cc1)c1ccccc1` (stereo unspecified): the growth in the assay on SK-MEL-2 melanoma was 95.7%; in the assay on EKVX NSCLC, 94.6%; with SN12C renal, 92.4%; in the assay on UO-31 renal, -5.74% (active); with TK-10 renal, 99%; in the assay with ACHN renal, 67.5%. The growth was 94.3% in the assay on CAKI-1 renal; 83.5% with A498 renal; 80.5% in the assay with CCRF-CEM leukemia; 53.1% with MOLT-4 leukemia; 67.9% in the assay with RPMI-8226 leukemia; 91.3% in the assay with OVCAR-8 ovarian. In addition, the growth in the assay with OVCAR-4 ovarian was 81%; in the assay with SK-OV-3 ovarian it was 109%; with OVCAR-3 ovarian it was 90.4%; with HS 578T breast, 91.3%; in the assay on NCI/ADR-RES ovarian, 93.9%.
Turning to `Cc1cc(C(=O)c2ccccc2)c(C)c2c1[nH]c1ccc(Cl)cc12`, the growth in the assay on SK-MEL-2 melanoma is 52.1%; in the assay on EKVX NSCLC it was 42.8%; in the assay on SN12C renal it was 22.1%; in the assay with UO-31 renal, 25%; in the assay with TK-10 renal it was 93.7%; in the assay on ACHN renal it was 24.8%. The growth was 24.7% in the assay with CAKI-1 renal; -11.8% (active) in the assay with A498 renal; 8.5% (active) in the assay on CCRF-CEM leukemia; 15.9% in the assay with MOLT-4 leukemia; -0.677% (active) with RPMI-8226 leukemia; 21.9% in the assay on OVCAR-8 ovarian. Besides, the growth in the assay with OVCAR-4 ovarian is 43.5%; with SK-OV-3 ovarian it was 38%; in the assay on IGROV1 ovarian, 19.1%; in the assay on HS 578T breast, 33.2%.
As for `Cc1ccc(-n2nc3c(c(C#N)c2=O)CC(c2ccccc2Cl)C([N+](=O)[O-])=C3O)cc1` (stereo unspecified), the growth in the assay on SK-MEL-2 melanoma was 99.2%; with EKVX NSCLC, 90.2%; in the assay with SN12C renal, 108%; in the assay on UO-31 renal, 78.4%; with TK-10 renal, 123%; with ACHN renal, 100%. Besides, the growth with CAKI-1 renal is 84%; with A498 renal it was 85.9%; in the assay on CCRF-CEM leukemia, 84.3%; with MOLT-4 leukemia, 77.1%; with RPMI-8226 leukemia it was 83.2%; in the assay with OVCAR-8 ovarian, 102%. For the same molecule, the growth in the assay with OVCAR-5 ovarian is 108%; in the assay on OVCAR-4 ovarian, 90.4%; with IGROV1 ovarian, 90%; in the assay with OVCAR-3 ovarian, 103%; in the assay with HS 578T breast, 94.7%; in the assay with NCI/ADR-RES ovarian, 98.2%.
As for `O=[N+]([O-])c1ccc(N2c3ccncc3Sc3ccncc32)cc1`, the growth in the assay with SK-MEL-2 melanoma is 93.8%; with EKVX NSCLC, 88.7%; in the assay with SN12C renal, 99%; with UO-31 renal it was 56.9%; in the assay on TK-10 renal, 105%; in the assay on ACHN renal it was 93.7%. The growth with CAKI-1 renal was 87.8%; in the assay on A498 renal, 112%; in the assay with CCRF-CEM leukemia it was 101%; in the assay on MOLT-4 leukemia, 104%; in the assay with RPMI-8226 leukemia it was 93.5%; in the assay with OVCAR-5 ovarian, 118%. In addition, the growth is 109% in the assay on OVCAR-4 ovarian; 116% in the assay with SK-OV-3 ovarian; 94.2% in the assay on OVCAR-3 ovarian; 104% in the assay on HS 578T breast; 106% in the assay on NCI/ADR-RES ovarian.
As for `COc1ccc(N=C(c2ccccc2)C2C(=O)c3ccccc3C2=O)cc1`, the growth is 40.8% with SK-MEL-2 melanoma; 104% with EKVX NSCLC; 104% with SN12C renal; 40.5% with UO-31 renal; 103% with TK-10 renal; 72.1% in the assay on ACHN renal. Also, the growth with CAKI-1 renal is 88.1%; with A498 renal, 61.2%; in the assay with CCRF-CEM leukemia it was 46.1%; with MOLT-4 leukemia, 49.2%; in the assay with RPMI-8226 leukemia, 37.2%; in the assay on OVCAR-8 ovarian it was 83.3%. The growth in the assay with OVCAR-4 ovarian was 77.3%; in the assay with SK-OV-3 ovarian it was 108%; in the assay on OVCAR-3 ovarian, 82.3%; with HS 578T breast, 86.9%; in the assay with NCI/ADR-RES ovarian, 91.9%.
In the case of `Nc1ccc2c(c1)c(N)nn2C(=O)Nc1ccc(Cc2ccccc2)cc1`, the growth with SK-MEL-2 melanoma is 73.7%; with EKVX NSCLC, 82.3%; with SN12C renal, 61.1%; in the assay on UO-31 renal, 39.3%; in the assay on TK-10 renal it was 88.3%; with ACHN renal, 48.9%. In addition, the growth in the assay on CAKI-1 renal was 38.9%; with A498 renal it was 103%; in the assay with CCRF-CEM leukemia, 55.5%; in the assay with MOLT-4 leukemia, 27.8%; in the assay with RPMI-8226 leukemia, 28.2%; in the assay with OVCAR-5 ovarian, 67.2%. For the same molecule, the growth was 56.2% with OVCAR-4 ovarian; 107% in the assay on SK-OV-3 ovarian; 83.4% in the assay on IGROV1 ovarian; 70.1% in the assay with OVCAR-3 ovarian; 101% with HS 578T breast; 78% with NCI/ADR-RES ovarian.
Regarding `Cc1ccc(Cl)cc1NC(=O)c1cc2ccccc2cc1O`, the growth is -12.3% (active) in the assay on SK-MEL-2 melanoma; 4.4% (active) in the assay with EKVX NSCLC; -21.8% (active) in the assay on SN12C renal; -8.04% (active) with UO-31 renal; -1.32% (active) in the assay on TK-10 renal; -15% (active) in the assay with ACHN renal. Also, the growth in the assay with CAKI-1 renal is -16.8% (active); in the assay on A498 renal it was -31.4% (active); with CCRF-CEM leukemia, -22.3% (active); in the assay on MOLT-4 leukemia, -37.4% (active); with RPMI-8226 leukemia it was -58.2% (active); with OVCAR-8 ovarian it was 7.85% (active). Further, the growth was 3.71% (active) in the assay on OVCAR-4 ovarian; -5.94% (active) in the assay on IGROV1 ovarian; -25.9% (active) in the assay with OVCAR-3 ovarian; -21% (active) with HS 578T breast; -27.9% (active) with NCI/ADR-RES ovarian.

The record behind these values is PubChem BioAssay (NCI).
